Assay outcomes from PubChem BioAssay.
PostGolgi ctrl = growth of the yeast control strain, post-Golgi counter-screen | 5% of 98,000 active | efflux-deficient yeast background strain, growth absorbance A615, 16 h | AID 738 | inhibition, % at 10 µM
CYP2C19 inhib = human CYP2C19 inhibition; P33261; CYP2C19 Supersomes, luciferin-H EGE luminescence, 30 min; inhibition, % at 5 µM; 21% of 96,000 active; AID 778;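 active means CYP2C19 inhibition above a set limit at 5 µM in the primary screen, cut at about 50% in these data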
Target sequence (P33261 whole entry, looked up): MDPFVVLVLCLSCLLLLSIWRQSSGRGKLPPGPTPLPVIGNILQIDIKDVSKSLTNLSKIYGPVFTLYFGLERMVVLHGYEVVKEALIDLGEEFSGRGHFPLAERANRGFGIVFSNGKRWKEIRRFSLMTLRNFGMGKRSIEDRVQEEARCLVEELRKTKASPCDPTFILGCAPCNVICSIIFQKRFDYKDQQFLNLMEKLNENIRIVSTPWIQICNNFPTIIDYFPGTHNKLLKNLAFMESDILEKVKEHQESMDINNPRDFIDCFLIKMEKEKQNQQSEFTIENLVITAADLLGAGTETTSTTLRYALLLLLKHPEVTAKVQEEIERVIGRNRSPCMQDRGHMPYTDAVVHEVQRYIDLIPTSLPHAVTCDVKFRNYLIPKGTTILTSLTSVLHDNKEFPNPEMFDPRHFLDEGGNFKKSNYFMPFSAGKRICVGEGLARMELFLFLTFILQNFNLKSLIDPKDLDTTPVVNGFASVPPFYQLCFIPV
PostGolgi yeast = growth inhibition of a yeast mutant, post-Golgi transport screen | 0.9% of 98,000 active | post-Golgi transport phenotypic cell assay | inhibition, % at 10 µM;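 further: yeast cells grown in 1536-well plates; yeast grown about 18 h at 30C before absorbance read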
CYP2C9 act = CYP2C9 (human) activation. recombinant CYP2C9, luciferin-H conversion, luminescence; stronger effect = higher value; factor 1 = untreated enzyme, 0 = blocked. P11712. activation factor at 5 µM. 1.4% of 96,000 active;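 active means activation factor of 2 or more for CYP2C9 at a 5 µM dose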
CYP2C9 inh = human CYP2C9 inhibition. CYP2C9 Supersomes, luciferin-H conversion, luminescence. inhibition, % at 5 µM. 20% of 96,000 active;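 active means blocking of liver enzyme CYP2C9 beyond about 50% at 5 µM, limit read from the data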
CYP2C19 activ = increases human CYP2C19 enzyme activity; P33261; activation factor at 5 µM; AID 1025; recombinant CYP2C19, luciferin-H EGE luminescence; stronger effect = higher value; 0 = fully inhibited enzyme, 1 = untreated enzyme; 96,000 tested, under 10 active;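 active means activation factor of at least 2 at 5 µM in the primary screen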
Large screens that a line does not name were inactive. A selection: hits, their analogues and other compounds. The true share with any hit is near 32%. Unless noted, no stated cut-off is given here; in the data, active means inhibition above about 30%; inactive means the rest.

O=c1cc(/C=C/c2ccccc2)oc2ccccc12	CYP2C19 inhib 61.6, CYP2C9 inh 78.6
CC1(C)CC(=O)C(C=NCCN2CCN(C(=S)Nc3ccc(F)cc3)CC2)=C(O)C1	CYP2C19 inhib 75
Cc1ccc(CSCC(=O)N/N=C/c2sccc2C)cc1	CYP2C19 inhib 83
COc1ccc(-c2nnn(CCC(=O)O)n2)cc1	none
O=C(N/N=C/C=C/c1ccccc1)c1n[nH]c2c1CCC2	none
O=C(Nc1ccc(Nc2ccccc2)cc1)C1CC1	CYP2C19 inhib 59, CYP2C9 inh 50
CCCCn1nnnc1SCC(=O)Nc1cccc(C)n1	CYP2C19 inhib 65.0
CC(CN1CCOCC1)OC(=O)c1ccccc1Br (stereo not given)	CYP2C19 inhib 76.3
COc1ccc(NC(=O)C(C)NS(=O)(=O)c2ccccc2)cc1Cl (stereo not given)	CYP2C19 inhib 87
CCC(C(=O)NC1CCCC1)N(Cc1ccco1)C(=O)Cn1nnc(-c2ccc(C)cc2)n1 (stereo not given)	CYP2C19 inhib 82.8, CYP2C9 inh 72.4
O=S(=O)(c1ccccc1)N(CC(O)Cn1c2ccccc2c2ccccc21)c1ccccc1 (stereo not given)	CYP2C9 inh 78.6
CC(C)(C)c1ccc(-c2nnc(SCC(=O)O)n2N)cc1	none
COc1cccc(/C=N/n2nnc3c(cnn3-c3ccccc3)c2=O)c1	none
Cc1cc(C)c(NC(=O)C(C)Sc2nc3ccc(N4C(=O)c5ccccc5C4=O)cc3s2)c(C)c1 (stereo not given)	none
Cc1ccc(-n2ncc3c(N4CCCC4)ncnc32)c(C)c1	PostGolgi ctrl 33.0 (no result: CYP2C19 inhib, CYP2C9 act, CYP2C9 inh, CYP2C19 activ)
COc1ccccc1NC(=O)N1CCc2[nH]c3ccc(F)cc3c2C1	CYP2C19 inhib 66.7
CCOC(=O)c1cc(-c2ccccc2)sc1NC(=O)C(C)Sc1nnnn1C (stereo not given)	PostGolgi ctrl 63.6, PostGolgi yeast 73.4
COc1ccc(CC(=O)NC2CCN(CC(=O)Nc3ccc4c(c3)OCCO4)CC2)cc1OC	PostGolgi ctrl 37.1
Cn1c(C(=O)N2CCN(C(=O)c3ccco3)CC2)cc2c(=O)n(C)c3ccccc3c21	PostGolgi ctrl 34.5, CYP2C19 inhib 53.3
COCCNC(=O)CSc1nc2cc(OC)c(OC)cc2c(=O)n1CCC1=CCCCC1	none (no result: CYP2C19 inhib, CYP2C9 act, CYP2C9 inh, CYP2C19 activ)
COc1ccc(-c2nnc3sc(COc4ccccc4)nn23)cc1	none
Cc1ccccc1N(CC(=O)N1CCN(c2ccccc2)CC1)S(C)(=O)=O	none
Cc1nn(CC(=O)NCc2ccccc2)c(=O)c2ccccc12	CYP2C9 act 2.7
O=C(COc1ccccc1)N1CCN(c2nnc(-c3ccccc3)c3ccccc23)CC1	CYP2C19 inhib 74, CYP2C9 inh 74
O=C(Cn1cnc2c(nnn2-c2ccccc2)c1=O)NCCc1ccccc1	none
CC(=NCCN1CCN(C(=S)Nc2ccccc2)CC1)C1=C(O)CC(C)(C)CC1=O	none
CN1c2cccc3cccc(c23)N(C)C1(C)C	none
CCCn1c(=O)[nH]c(=O)c2c1nc(-c1ccccc1OC(F)F)n2CCOC	none
Cc1[nH]c2c(C)cccc2c1CCNC(=O)c1ccc2c(c1[N+](=O)[O-])C(=O)c1ccccc1C2=O	PostGolgi ctrl 39.9, CYP2C19 inhib 60.8, CYP2C9 inh 76.6
Cc1cc(C)nc(SCc2nnc(SCC(=O)Nc3nccs3)n2Cc2ccco2)n1	CYP2C9 inh 62.6
CCn1c(-c2ccc3[nH]c(C)c(C)c3c2)n[nH]c1=S	CYP2C19 inhib 77.7, CYP2C9 inh 89.7
C=CCNC(=O)c1ccccc1NC(=O)c1cccc2ccccc12	none
COc1ccc(S(=O)(=O)N=C2C=C(C)C(=O)C(C)=C2)cc1	CYP2C19 inhib 66
CC(=O)Nc1ccc(S(=O)(=O)N2CCN(Cc3ccncc3)CC2)cc1	CYP2C19 inhib 94.7, CYP2C9 inh 53.6
O=C(CN(Cc1ccc(F)cc1)S(=O)(=O)c1ccccc1)N1CCCCC1	CYP2C19 inhib 65
CCOC(=O)C1=C(C)NC(C)=C(C(=O)OCC)C1c1ccc(O)cc1	CYP2C19 inhib 98, CYP2C9 inh 98
O=C1c2cccnc2C(O)N1C1CCCCC1 (stereo not given)	none
O=C(CCc1ccccc1)N1CCN(CCO)CC1	none
CCOC(=O)Nc1cccc(OCC(=O)Nc2ccccc2OCC)c1	CYP2C19 inhib 88
CC1CCCC(NC(=O)COC(=O)c2cc(S(=O)(=O)N3CCCCC3)ccc2N2CCOCC2)C1C (stereo not given)	CYP2C19 inhib 78, CYP2C9 inh 82
COc1ccccc1N1CCN(C(c2cc3ccc(C)cc3[nH]c2=O)c2nnnn2C2CCCC2)CC1 (stereo not given)	CYP2C19 inhib 72, CYP2C9 inh 91
C=CCn1c(=O)c2ccccc2n2c(SCc3nc4ccccc4s3)nnc12	CYP2C19 inhib 62
Cc1ccc(CSCC(Nc2ccc(C(=O)O)cc2[N+](=O)[O-])C(=O)O)cc1 (stereo not given)	CYP2C9 inh 93.8
CNC(=O)COC(=O)c1cc(NC(=O)c2ccco2)c(OC)c(OC)c1	CYP2C9 inh 54
O=C(O)CCCCCNS(=O)(=O)c1ccc(Cl)cc1	none
COc1cccc(C(=O)N(CN2CCCC2=O)c2ccccc2OC)c1	none
S=c1[nH]nc(-c2ccco2)n1Cc1ccccc1	CYP2C9 inh 50.0
Cc1cc(-c2ccco2)n2c(nc3ccccc32)c1C#N	none
CCOC(=O)N1CCN(c2c(NCC3CCN(Cc4cccc(C)c4)CC3)c(=O)c2=O)CC1	none
Cc1cccc2c1NC(=O)/C2=C\C(=O)c1cccs1	PostGolgi ctrl 52
CCOC(=O)CSc1nc(-c2ccc(OC)cc2)ns1	none
CCCCN(C)CCCNC(=O)c1ccc2c(c1)NC(=O)C(N1CCOCC1)S2 (stereo not given)	none
CN(C)CCC(=O)c1ccc(Cl)cc1	none
CCCn1ncc(OC)c(Cl)c1=O	none
CCOC(=O)C1=C(C)N(C)C(C)=C(C(=O)OCC)C1c1ccccn1	CYP2C19 inhib 50.0, CYP2C9 inh 86.3
Cc1cnn(-c2ccc3nnc(-c4ccc(Br)cc4)n3n2)c1	none
O=C(CN1CCC(Cc2ccccc2)CC1)Nc1ccc2c(c1)OCCO2	none
